TDP1 inh: blocks human tyrosyl-DNA phosphodiesterase 1; recombinant TDP1, AlphaScreen DNA substrate cleavage; Potency, µM (highest dose often 130 µM), most hits filed as inhibitors; 0.28% of 350,000 active; also: nearly all actives have a fitted effect of over 40% in size
Target sequence (Q9NUW8 whole entry, looked up): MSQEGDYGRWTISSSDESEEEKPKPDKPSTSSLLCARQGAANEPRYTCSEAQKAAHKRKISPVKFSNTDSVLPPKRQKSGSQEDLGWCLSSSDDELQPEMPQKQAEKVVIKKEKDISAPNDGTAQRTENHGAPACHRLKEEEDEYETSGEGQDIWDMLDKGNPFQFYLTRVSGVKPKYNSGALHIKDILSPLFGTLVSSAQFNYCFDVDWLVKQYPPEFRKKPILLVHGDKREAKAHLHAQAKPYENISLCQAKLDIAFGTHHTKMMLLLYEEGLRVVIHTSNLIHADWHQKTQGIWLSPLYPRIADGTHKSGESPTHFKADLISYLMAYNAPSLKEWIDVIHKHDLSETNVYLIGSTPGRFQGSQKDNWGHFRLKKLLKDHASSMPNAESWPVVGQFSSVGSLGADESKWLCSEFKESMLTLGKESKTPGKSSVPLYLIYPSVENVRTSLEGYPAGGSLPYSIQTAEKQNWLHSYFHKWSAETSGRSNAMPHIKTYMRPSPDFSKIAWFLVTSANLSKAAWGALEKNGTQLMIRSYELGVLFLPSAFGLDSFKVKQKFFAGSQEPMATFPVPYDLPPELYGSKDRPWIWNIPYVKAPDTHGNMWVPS
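Here, a 5' biotin and 3' phosphotyrosine-FITC DNA oligonucleotide reports Tdp1 activity: intact substrate bridges AlphaScreen beads, while cleavage leaves a 3' phosphate and drops signal. All incubations at room temperature.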
DT40 TDP1 CPT: growth inhibition of DT40 Tdp1-/-;hTDP1 cells with camptothecin (screen for TDP1 inhibitors); chicken DT40 Tdp1-/-;hTDP1 cells + 20 nM CPT, ATP luminescence, 48 h; Potency, µM (titrated, usually from 46.2 µM), actives largely listed as inhibitors; 12% of 420,000 active; also: nearly all actives have a fitted effect of over 55% in size
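Cell growth measured by CellTiter-Glo luminescence after a minimum 48 h, 37 C compound exposure with 20 nM CPT in Tdp1-knockout DT40 cells stably expressing hTDP1, seeded 400/well; qHTS titration format.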
HepG2 viability: kills HepG2 cells in TGF-b inhibitor counter-screen; HepG2 CAGA-GFP viability, ATP luminescence, 18 h; Potency, µM (highest dose often 46.1 µM), usual class: cytotoxic; 0.76% of 410,000 active; AID 588856
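HepG2 CAGA-GFP cells (1000/well, DMEM with 1% FBS) received compound, then TGF-beta at 500 pg/mL final, and were incubated 18 hours at 37 degrees C. Viability was read by CellTiter-Glo luminescence. Media-only wells were set as complete cell-killing and DMSO as no toxicity.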
IL-1B inflam inh: inhibitors of inflammasome signaling (IL-1 beta secretion); THP-1 LPS/ATP IL-1B secretion, AlphaLISA, 16 h; active compounds read low; 4.7% of 360,000 active; AID 743279; activity change, % at 57.5 µM; in the data active = activity change below about -50%; inconclusive = mostly about -30% to -49%
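Secreted IL-1B measured by AlphaLISA bead assay after 16 h compound exposure of THP-1 cells; compounds (final up to 57.5 uM) added 1 h before LPS (250 ng/mL) and ATP (1.25 mM) stimulation; lower signal means less secretion.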
TGFb SMAD3 inh: blocks TGF-b signaling | HepG2 CAGA-GFP TGF-b/SMAD3 reporter, GFP fluorescence, 18 h; TGF-beta stimulated, 500 pg/mL final | Potency, µM (titrated, usually from 46.1 µM), hits mostly inhibitors | 1.2% of 410,000 active | AID 588855; also: nearly all actives have a fitted effect of over 65% in size
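TGF-beta reporter screen: HEPG2 CAGA-GFP, 1% FBS, 500 pg/mL TGF-beta final, 18 h; per-cell GFP summed per well; curves fitted and categorized by class.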
DT40 TDP1 no CPT: qHTS for Inhibitors of human tyrosyl-DNA phosphodiesterase 1 (TDP1): qHTS in cells in absence of CPT; DT40 Tdp1-/- hTDP1 cells, no CPT, ATP luminescence, 48 h; Potency, µM (top dose mostly 46.2 µM), actives largely listed as inhibitors; 15% of 420,000 active; also: nearly all actives have a fitted effect of over 55% in size
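Growth kinetics read by CellTiter-Glo luminescence after ≥48 hr at 37 °C. Cells: DT40 Tdp1-/- stably carrying human TDP1, 400 per well, compound exposure in the absence of CPT (DMSO vehicle).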
Hits are given with their value; - = inactive; ? = inconclusive; . = no result given; [ ] = remark or other dose. Most compounds without a hit are left out; they make up all but 19% or so of the library. Unless noted, calls follow the shape of the dose curve; as a rule, active = well fitted curve in the direction sought with a large enough effect; inconclusive = small, poorly fitted or top-dose-only effect, or another doubt; inactive = no such curve, though single readings can be large; an effect the other way counts as inactive or inconclusive.

SMILES	TDP1 inh	DT40 TDP1 CPT	HepG2 viability	IL-1B inflam inh	TGFb SMAD3 inh	DT40 TDP1 no CPT
CC(=O)Nc1ccc(/C=C/C(=O)c2ccc3c(c2)OCCO3)cc1	-	?	-	-102	?	?
CCOC(=O)C1CCCN(Cc2nc3ccc([N+](=O)[O-])cc3c(=O)n2-c2ccc(OC)cc2OC)C1 (centres undefined)	-	16µM	-	-	-	23µM
CCC(CC)NC(=O)CON=C1c2ccccc2-c2ccccc21	-	21µM	-	-	-	16µM
Cc1ccc(-c2nc(C)c(CCNC(=O)C(=O)Nc3ccc(C)c(Cl)c3)s2)cc1	-	.	-	.	-	.
O=C(/C=C/c1cccc(C(F)(F)F)c1)OCC(=O)N1CCN(c2ccccc2)CC1	-	?	-	-	-	?
CC(=O)Oc1ccc(N(C(C)=O)S(=O)(=O)c2ccccc2)c2ccccc12	.	21µM	-	-	-	?
CN(CCNC(=O)c1c[nH]c2c1ccc1ccccc12)CCNC(=O)c1c[nH]c2c1ccc1ccccc12	.	23µM	-	-	13µM	?
Cc1ccc(NC(=O)c2sc3nc4c(c(-c5ccco5)c3c2N)CCC4)cc1	-	?	-	-	-	?
Cc1cc(NC(=O)CSc2nc(C3CC3)nc3sc4c(c23)CCC(C)C4)no1 (centres undefined)	.	16.4µM	-	-	-	18.4µM
CCCNC(=O)CN1C(=O)NC(CCSC)C1=O (centres undefined)	-	-	-	-	-	-
CC(=O)c1ccc(NC(=O)Cn2c(=O)cc(C)c3c(C)nn(-c4cccc(F)c4)c32)cc1	-	-	-	.	-	-
COc1ccc(SC[C@H](CC(C)C)N2CCN(CCc3ccccc3)CCC2=O)cc1	-	15µM	-	-	?	18µM
COc1ccc(CNC(=O)C2=C(C)C(=O)OC23CCCCC3)cc1	-	-	-	.	-	-
COc1ccc(/C=C/C(=O)C2CC2)cc1Cn1nc(C)c([N+](=O)[O-])c1C	-	?	-	-110.1	-	?
Cc1ccc(-n2c(SCC(=O)Nc3cc(S(=O)(=O)N4CCOCC4)ccc3Cl)nc3ccccc3c2=O)cc1	-	-	-	-	?	-
CN(Cc1ccco1)C(=O)c1cc2c(s1)-c1ccc(Cl)cc1S(=O)(=O)C2	-	?	-	-	-	?
CCCS(=O)(=O)NCCc1sc2nc(-c3ccc(F)cc3)nn2c1C	-	21µM	-	.	-	15µM
NCC1CC2c3ccccc3C1c1ccccc12 (centres undefined)	.	-	-	-78	-	?
CC1=C(C(=O)N2CCCCCC2)CC(CC(=O)NCc2cccc3ccccc23)C(=O)N1CCC1=CCCCC1 (centres undefined)	.	?	.	-63	.	?
O=C(c1cc(C2CC2)on1)N1CCCC(N2CCN(c3cccc(C(F)(F)F)c3)CC2)C1 (centres undefined)	-	?	-	-58	?	?
Cn1cc(C(=O)NCCc2ccccc2)c(=O)c2cc(S(=O)(=O)N3CCCCC3)ccc21	-	-	-	.	-	-
COC(=O)c1cc(OC)c(OC)cc1NC(=O)CN1C(=O)c2ccccc2C1=O	-	-	-	-	-	-
COc1cccc(-c2cc3c(c(OC)c2)OCCN(S(=O)(=O)c2ccccc2OC(F)(F)F)C3)n1	.	-[9.04 µM]	.	.	.	-
c1ccc2c(c1)oc1c(N3CCN(Cc4ccc5c(c4)OCO5)CC3)ncnc12	-	23µM	-	-	?	23µM
Cc1nn(-c2ccccn2)c(N)c1N=O	-	-	-	-	-	-
SMILES	TDP1 inh	DT40 TDP1 CPT	HepG2 viability	IL-1B inflam inh	TGFb SMAD3 inh	DT40 TDP1 no CPT
CC(C)CNC(=O)c1cc([N+](=O)[O-])ccc1N1CCCCC1	-	?	-	-	-	23µM
Cc1ccc(C)c2[nH]c(=O)c(CN(CCN3CCOCC3)Cc3nnnn3CC3CCCO3)cc12 (centres undefined)	-	-	-	-	-	-
Cc1ccc(CNC(=O)C2CCCCN2S(=O)(=O)c2ccc(F)cc2)cc1 (centres undefined)	-	13µM	-	.	-	26µM
O=S(=O)(Nc1ccc(F)cc1)c1ccc(NS(=O)(=O)c2cccs2)cc1	-	-	-	-	-	-
Cc1cccc(-c2nc3scc(CCNC(=O)c4ccc(Br)o4)n3n2)c1	-	?	-	.	-	?
OC(CNC1CCCCC1)CNC1CCCCC1	-	?	-	-	-	-
COc1ccc(C)cc1NCc1nnc2n1CCCCC2	-	-	-	.	-	-
CCN1C(=O)[C@H]2[C@@H](c3ccc(C(F)(F)F)cc3)N[C@]3(CCCN(Cc4ccc(OC)cc4)C3=O)[C@H]2C1=O	.	21µM	-	-	?	10µM
O=C(CSc1cn[nH]n1)Nc1cccc(C(F)(F)F)c1	-	-	-	-	-	-
CN1C(=O)C2CCCCN2c2ccc(C(=O)NCc3ccccc3Br)cc21 (centres undefined)	-	?	-	.	-	-
Clc1ccccc1-c1ccc2ncnc(NCc3cccnc3)c2c1	-	?	-	.	-	?
CCOC(=O)c1c(Nc2ccc(OCC)cc2)nnc(-c2ccccc2)c1-c1ccccc1	.	14.6µM	-	.	-	20.6µM
CN(C)C(=O)CCc1ccc2c3c([nH]c2c1)[C@]1(CCC2CCCC2)[C@@H](C(=O)N2CCOCC2)C[C@H](CC(=O)NCC24CC5CC(CC(C5)C2)C4)C(=O)N1CC3	-	?	-	-	-	23µM
C[C@@H]1[C@H]2[C@@H]3CC[C@@H](C3)[C@H]2CN[C@H]1c1cn(Cc2ccccc2)c2ccccc12	-	16µM	-	-	?	?
CCOC(=O)c1sc(-c2ccc(Br)cc2)cc1N	-	-	-	-	-	?
O/N=C1/CCc2cccc3cccc1c23	-	-	-	-	-	-
Cc1cc(C)c(S(=O)(=O)NCC23C=CC(O2)C2C(=O)N(c4ccccc4)C(=O)C23)c(C)c1 (centres undefined)	-	?	-	-	-	?
Cc1ccc(C(=O)Nc2ccc3nccnc3c2)cc1	-	?	-	-	?	16µM
CCCC/C=C/C(NC(=O)c1cccs1)c1ccccc1 (centres undefined)	-	.	.	.	.	.
O=C(c1ccc2c(c1)OCCO2)N1CCN(c2ncc(C(F)(F)F)cc2Cl)CC1	-[0.505 µM]	?	-	-	-	16µM
Cc1ccc(C(=O)Nc2nc(-c3ccc4c(c3)OCCO4)cs2)o1	.	?	-	-	-	?

Screening results from PubChem BioAssay.
